Measurements: PubChem BioAssay (NCI)
The panel holds about 83,000 compounds, 20% with a hit somewhere; the sample as a whole holds those more often.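 Cells were grown in 96-well plates and exposed to the test compound at a single concentration for 48 hours; results are reported as percent growth, with values below 10 considered active.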 Unmarked numbers belong to inactive results. Calls of active or inactive are those of the source.

Key:
Experiment in all cases: NCI-60 one-dose screen, 48 h (100 = growth as untreated, 0 = no growth, -100 = all killed)
Settings in all cases: 10 µM unless noted
SK-MEL-2 melanoma = system: SK-MEL-2 melanoma
EKVX NSCLC = system: EKVX NSCLC
SN12C renal = system: SN12C renal
UO-31 renal = system: UO-31 renal
TK-10 renal = system: TK-10 renal
ACHN renal = system: ACHN renal
A498 renal = system: A498 renal
MOLT-4 leukemia = system: MOLT-4 leukemia
CAKI-1 renal = system: CAKI-1 renal
CCRF-CEM leukemia = system: CCRF-CEM leukemia

SMILES: COc1cc2c(cc1OC)C(Sc1ccc(SC)cc1)c1c(nc(N)c(C#N)c1N)O2 (stereo not drawn)
- growth (SK-MEL-2 melanoma): -63.7% (active)
- growth (EKVX NSCLC): -45.6% (active)
- growth (SN12C renal): -88% (active)
- growth (UO-31 renal): -99.7% (active)
- growth (TK-10 renal): -95.7% (active)
- growth (ACHN renal): -86.4% (active)
- growth (A498 renal): -6.98% (active)
- growth (MOLT-4 leukemia): -26.3% (active)

SMILES: OCCN1CCN(c2nc(Nc3ccc(-c4nc5ccccc5[nH]4)cc3)c3cn[nH]c3n2)CC1
- growth (SK-MEL-2 melanoma): -83.6% (active)
- growth (EKVX NSCLC): -80.4% (active)
- growth (UO-31 renal): -89.4% (active)
- growth (TK-10 renal): -97.2% (active)
- growth (ACHN renal): -85.3% (active)
- growth (CAKI-1 renal): -97.3% (active)
- growth (A498 renal): -78.8% (active)
- growth (CCRF-CEM leukemia): -73.9% (active)
- growth (MOLT-4 leukemia): -79.6% (active)

SMILES: Clc1ccc2c(NCCCCNc3nc(N4CCCCC4)nc4ccccc34)ccnc2c1
- growth (SK-MEL-2 melanoma): -65.9% (active)
- growth (EKVX NSCLC): 38.9%
- growth (SN12C renal): 20.3%
- growth (UO-31 renal): -55.6% (active)
- growth (TK-10 renal): -59.5% (active)
- growth (ACHN renal): -43.7% (active)
- growth (A498 renal): 41.1%
- growth (CCRF-CEM leukemia): -22.9% (active)
- growth (MOLT-4 leukemia): 1.5% (active)

SMILES: CCOC(=O)c1c(C(=O)OCC)c2cc(-c3ccn4c(C(=O)c5ccccc5)c(C(=O)OCC)c(C(=O)OCC)c4c3)ccn2c1C(=O)c1ccccc1
- growth (SK-MEL-2 melanoma): 89.8%
- growth (EKVX NSCLC): 90.4%
- growth (SN12C renal): 93.6%
- growth (UO-31 renal): 66.6%
- growth (TK-10 renal): 112%
- growth (ACHN renal): 96.3%
- growth (A498 renal): 86.8%
- growth (CCRF-CEM leukemia): 72.9%
- growth (MOLT-4 leukemia): 68.1%

SMILES: FC(F)(F)Oc1ccc2nc3nc4ccc[nH]c4cc3c2c1
- growth (SK-MEL-2 melanoma): 98%
- growth (EKVX NSCLC): 62.8%
- growth (SN12C renal): 87.5%
- growth (UO-31 renal): 61.8%
- growth (TK-10 renal): 64.7%
- growth (ACHN renal): 56.4%
- growth (A498 renal): 98.1%
- growth (CCRF-CEM leukemia): 75.7%
- growth (MOLT-4 leukemia): 68.9%

SMILES: NC(=NCCCC1(c2ccccc2)CCCC1)Nc1ccc(Cl)cc1
- growth (SK-MEL-2 melanoma): 35.3%
- growth (EKVX NSCLC): 78.4%
- growth (UO-31 renal): 58.5%
- growth (TK-10 renal): 71.1%
- growth (ACHN renal): 34.7%
- growth (CAKI-1 renal): 64.9%
- growth (A498 renal): 83.1%
- growth (CCRF-CEM leukemia): 4.14% (active)

SMILES: CC(C)(C)N1CCC1CN (stereo not drawn)
- growth (SK-MEL-2 melanoma): 72.1%
- growth (EKVX NSCLC): 90.1%
- growth (SN12C renal): 111%
- growth (UO-31 renal): 91.1%
- growth (TK-10 renal): 106%
- growth (ACHN renal): 114%
- growth (A498 renal): 88.5%
- growth (MOLT-4 leukemia): 128%

SMILES: N#CN1CC[C@H](C(=O)Nc2cc3cc(C(N)=O)ccc3cn2)C1
- growth (SK-MEL-2 melanoma): -64.3% (active)
- growth (EKVX NSCLC): 2.35% (active)
- growth (UO-31 renal): 17.7%
- growth (TK-10 renal): -17.7% (active)
- growth (ACHN renal): 6.51% (active)
- growth (CAKI-1 renal): 11.9%
- growth (A498 renal): -34.4% (active)
- growth (CCRF-CEM leukemia): 7.66% (active)
- growth (MOLT-4 leukemia): -18.1% (active)

SMILES: COc1ccc(NC(=O)c2ccc(/C=C/C(=O)c3ncc[nH]3)cc2)cc1
- growth (SK-MEL-2 melanoma): 97.6%
- growth (EKVX NSCLC): 79.8%
- growth (SN12C renal): 70.8%
- growth (UO-31 renal): 48.4%
- growth (TK-10 renal): 88.8%
- growth (ACHN renal): 86.3%
- growth (A498 renal): 86.8%
- growth (MOLT-4 leukemia): 62.4%

SMILES: CC[C@@H]1O[C@H](O[C@@H](c2cnc[nH]2)[C@H](NC(=O)c2nc([C@H](CC(N)=O)NC[C@@H](N)C(N)=O)nc(N)c2C)C(=O)N[C@H](C)[C@H](O)[C@H](C)C(=O)N[C@@H](C(=O)NCCc2nc(-c3nc(C(=O)NCCCCN=C(N)N)cs3)cs2)[C@@H](C)O)[C@H](O[C@@H]2O[C@H](CO)[C@H](O)[C@H](OC(N)=O)[C@@H]2O)[C@H](C)[C@@H]1C
- growth (SK-MEL-2 melanoma): 101%
- growth (EKVX NSCLC): 91.8%
- growth (SN12C renal): 21.9%
- growth (UO-31 renal): 23.2%
- growth (TK-10 renal): 71.9%
- growth (A498 renal): 78.2%
- growth (CCRF-CEM leukemia): 80.5%
- growth (MOLT-4 leukemia): 46.8%

SMILES: Oc1ccc(N=Cc2ccccc2O)cc1
- growth (SK-MEL-2 melanoma): 141%
- growth (EKVX NSCLC): 103%
- growth (SN12C renal): 102%
- growth (UO-31 renal): 77.3%
- growth (TK-10 renal): 101%
- growth (ACHN renal): 88.3%
- growth (A498 renal): 112%
- growth (CCRF-CEM leukemia): 79.5%
- growth (MOLT-4 leukemia): 89.6%

SMILES: O=C1/C(=C/c2ccccc2O)N=C2SCCCN12
- growth (SK-MEL-2 melanoma): 95.6%
- growth (EKVX NSCLC): 81.8%
- growth (UO-31 renal): 84%
- growth (TK-10 renal): 109%
- growth (ACHN renal): 98.4%
- growth (CAKI-1 renal): 85.1%
- growth (A498 renal): 85.7%
- growth (CCRF-CEM leukemia): 131%
- growth (MOLT-4 leukemia): 115%

SMILES: COc1ccc(O)c(N=Nc2nccs2)c1
- growth (SK-MEL-2 melanoma): 91.6%
- growth (EKVX NSCLC): 54.3%
- growth (SN12C renal): 99.4%
- growth (UO-31 renal): 61.1%
- growth (TK-10 renal): 106%
- growth (ACHN renal): 28.7%
- growth (A498 renal): 88.4%
- growth (CCRF-CEM leukemia): 3.48% (active)
- growth (MOLT-4 leukemia): 7.26% (active)

SMILES: COc1ccc(-c2nnc(SCC(=O)c3ccc(Cl)cc3)o2)cc1
- growth (SK-MEL-2 melanoma): 104%
- growth (EKVX NSCLC): 101%
- growth (UO-31 renal): 99.8%
- growth (TK-10 renal): 95.9%
- growth (ACHN renal): 102%
- growth (CAKI-1 renal): 98.1%
- growth (A498 renal): 100%
- growth (CCRF-CEM leukemia): 114%

SMILES: O=c1ccccc(-c2ccc(-c3ccco3)cc2)c1O
- growth (SK-MEL-2 melanoma): 19.9%
- growth (EKVX NSCLC): 11.8%
- growth (SN12C renal): 11.3%
- growth (UO-31 renal): -12.2% (active)
- growth (TK-10 renal): 33.5%
- growth (ACHN renal): 9.23% (active)
- growth (A498 renal): 39%
- growth (CCRF-CEM leukemia): 5.03% (active)
- growth (MOLT-4 leukemia): 7.73% (active)

SMILES: COc1ccc(C(=O)COc2ccc(/C=C3\Oc4ccc(OC)cc4C3=O)cc2)cc1
- growth (SK-MEL-2 melanoma): 86.4%
- growth (EKVX NSCLC): 99.4%
- growth (SN12C renal): 101%
- growth (TK-10 renal): 119%
- growth (ACHN renal): 105%
- growth (CAKI-1 renal): 98.3%
- growth (A498 renal): 98.9%
- growth (CCRF-CEM leukemia): 72.6%
- growth (MOLT-4 leukemia): 83.6%
